The values that follow come from PubChem BioAssay AID652065 (The Scripps Research Institute Molecular Screening Center, 2013).

The campaign covered roughly 4,300 compounds. About 3,000 (70%) were called active. The set was probably picked from earlier hits. Not all results are given here. Values without a mark were called inactive.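 Rule for the calls: active = inhibition above a per-plate cutoff, the mean inhibition of sample wells plus 3 SD (cut at about 35% in these data); inactive = the rest.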

This experiment is described as follows: small molecules binding CAG repeat RNA – biochemical, fluorescence, confirmation (AID 652065).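 Note: loss of TO-PRO-1 fluorescence as compound displaces dye from 1x1 AA loop RNA; 0% = DMSO only wells and 100% = 100 µM mitoxantrone.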 The following applies: r(CAG) RNA repeat, TO-PRO-1 dye displacement fluorescence; at 3 µM; stronger effect = higher value.
For the molecule `O=C(Cc1ccccc1)Nc1ccc(C(=O)Nc2ccccc2C(=O)O)cc1`, the inhibition was 50.5% (active).

With `CC(=O)Nc1ccc(S(=O)(=O)N(CCc2ccccc2)CC(=O)N/N=C/c2ccc(C(=O)O)cc2)cc1`, the inhibition is 28.1%.

As to `COc1ccc(OCC(=O)Nc2nnc(-c3ccco3)s2)cc1`, the inhibition is 12.6%.

For `O=c1ccc2c(-c3ccccc3S(=O)(=O)O)c3ccc(O)c(O)c3oc-2c1O`, the inhibition is 91.4% (active).

For the molecule `N#Cc1c(-c2ccccc2)cc(-c2ccccc2)nc1SCC(=O)O`, the inhibition was 44.6% (active).

For `Cc1ccccc1S(=O)(=O)N1[C@@H](c2cccc(Cl)c2)C(C(=O)O)=CC[C@H]1c1ccc(Cl)cc1`, the inhibition is 83.1% (active).

For `CC(C(=O)Nc1ccc(O)c(C(=O)O)c1)N1C(=O)/C(=C/c2cccs2)SC1=S` (stereo not drawn), the inhibition is 75.9% (active).

Take `O=C(N/N=C/c1cccnc1)c1cc2ccccc2cc1O`: the inhibition was 9.03%.

Take `O=C(Nc1ccc(S(=O)(=O)Nc2nccs2)cc1)c1cccc(S(=O)(=O)N2CCOCC2)c1`: the inhibition was 20.8%.

As for `COc1cc(C(=O)Nn2c(O)c(C3=c4ccccc4=NC3=O)sc2=S)ccc1O`, the inhibition is 14.6%.

As for `O=C(Nc1ccccc1)Nc1nnc(COc2ccccc2F)s1`, the inhibition was 42.2% (active).

Consider `CCOc1cc(C(=O)Nc2ccc(S(=O)(=O)Nc3cnc4ccccc4n3)cc2)cc(OCC)c1OCC`, for which the inhibition is 66.4% (active).

As to `COc1cc(OC)c(S(=O)(=O)Nc2ccccc2C(=O)O)cc1S(=O)(=O)Nc1ccccc1C(=O)O`, the inhibition was 39.9% (active).

With `Cc1ccc(S(=O)(=O)N2[C@@H](c3ccc(Br)cc3)C(C(=O)O)=C[C@H]2CC2CCCC2)cc1`, the inhibition is 72.6% (active).

Turning to `COc1ccc(-c2cc(=O)oc3cc(OCC(=O)N[C@@H](Cc4c[nH]c5ccccc45)C(=O)O)ccc23)cc1`, the inhibition was 65.3% (active).

As for `CC(C)=CCCC1(C)C=Cc2c(ccc3c2[nH]c2cc(O)c(C)cc23)O1` (stereo not drawn), the inhibition was 30.6%.

As for `Cc1noc(NS(=O)(=O)c2ccc(NC(=O)c3oc4ccc(F)cc4c3C)cc2)c1C`, the inhibition was 71.9% (active).

Take `O=C(COC(=O)c1ccc(NS(=O)(=O)c2cccs2)cc1O)Nc1ccc(F)cc1`: the inhibition is 23.1%.

As to `O=C(O)c1ccc(N/N=C/c2cn(-c3ccccc3)nc2-c2cccs2)cc1`, the inhibition was 61.1% (active).

With `O=C(O)CC/C(=C\c1cc2c(cc1Br)OCO2)c1nc2ccccc2s1`, the inhibition was 50.5% (active).

With `CCc1nnc(NS(=O)(=O)c2ccc(NC(=S)NC(=O)c3cccs3)cc2)s1`, the inhibition was 46.7% (active).

`NC(c1ccccc1)c1csc(NC(=O)Nc2cccc(C(F)(F)F)c2)n1` (stereo not drawn): the inhibition is 59.1% (active).

As to `Cc1ccc(-n2ncc3c(Nc4cccc(C(=O)O)c4)ncnc32)cc1`, the inhibition was 23.1%.

With `CCCCC[C@@H]1C=C(C(=O)O)[C@H](c2ccc(C#N)cc2)N1S(=O)(=O)c1ccc(C)cc1`, the inhibition is 55.7% (active).

With `Cc1oc2c(F)c(F)c(F)c(F)c2c1S(=O)(=O)Nc1cccc(C(F)(F)F)c1`, the inhibition is 44.5% (active).

As to `O=C(c1cccnc1)N(c1cc2sc(=O)oc2c2ccccc12)S(=O)(=O)c1ccccc1`, the inhibition was 57.6% (active).

In the case of `Cc1ccc(S(=O)(=O)N2[C@@H](c3cccc4ccccc34)C(C(=O)O)=C[C@H]2C(C)(C)C)cc1`, the inhibition is 50.3% (active).

In the case of `CC(=O)Nc1ccc(C(=O)Nc2nc(-c3cc(C)n(Cc4ccccc4)c3C)cs2)cc1`, the inhibition was 20.6%.

Turning to `Cc1ccc(-n2c(SCC(=O)Nc3ccc(S(=O)(=O)Nc4nccs4)cc3)nnc2-c2cccnc2)cc1`, the inhibition is 58.8% (active).

Consider `CC1CCCCN1S(=O)(=O)c1ccc(C(=O)Nc2nnc(-c3cccs3)o2)cc1` (stereo not drawn), for which the inhibition is 40.6% (active).

For the molecule `CC(C)c1ccc(CC(=O)N2CCC2(C)C(=O)NS(=O)(=O)c2ccc(C(C)(C)C)cc2)cc1` (stereo not drawn), the inhibition was 70.7% (active).

On to `COc1ccc(C(=O)Nc2cccc(/C=C(/CCC(=O)O)c3nc4ccccc4s3)c2)cc1`, for which the inhibition was 72.8% (active).

On to `CC1(C(=O)NS(=O)(=O)c2ccc(C#N)cc2)CCN1C(=O)c1ccc(C2CCCCC2)cc1` (stereo not drawn), for which the inhibition was 51.7% (active).

For the molecule `Cc1ccc(NC(=O)Nc2nnc(-c3ccncc3)s2)cc1`, the inhibition is 25.5%.

For `CN(C(=O)COC(=O)c1cc(-c2ccco2)nc2ccccc12)C1CCS(=O)(=O)C1` (stereo not drawn), the inhibition is 27.6%.

As to `O=C1c2cccc3cccc(c23)C(=O)N1CCCCCc1n[nH]c(=S)o1`, the inhibition is 26.9%.

Regarding `COC(=O)c1c(NC(=O)C2CC(C)=C(C)CC2C(=O)O)sc2c1CCCCC2` (stereo not drawn), the inhibition was 66.4% (active).

Regarding `CN1CCN(S(=O)(=O)c2cccc(C(=O)Nc3sccc3C#N)c2)CC1`, the inhibition is 24.8%.

`CCn1c(SCC(=O)Nc2ccc(S(=O)(=O)Nc3onc(C)c3C)cc2)nnc1-c1ccccc1`: the inhibition is 22%.

In the case of `O=c1cc(CN2CCN(S(=O)(=O)/C=C/c3ccccc3)CC2)c2ccc(O)cc2o1`, the inhibition was 22.5%.

For the molecule `CC(C)c1nc(SCC(=O)Nc2cccc(C(=O)O)c2)c2c3c(sc2n1)CCCC3`, the inhibition was 61.1% (active).

`Cc1ccc(NC(=S)NNC(=O)CSc2nnc(SCc3ccccc3Cl)s2)cc1`: the inhibition is 48.4% (active).

In the case of `Cc1ccc(S(=O)(=O)N2[C@@H](c3ccccc3F)C(C(=O)O)=CC[C@H]2c2ccc(Cl)cc2)cc1`, the inhibition was 64.8% (active).

On to `Cc1ccc(-n2c(SCC(=O)Nc3ccc(S(=O)(=O)Nc4nccs4)cc3)nnc2-c2ccccn2)cc1`, for which the inhibition is 60.6% (active).

Turning to `CCOC(=O)c1ccccc1N1C(=O)C2Sc3[nH]c(=O)sc3C(/C=C/c3ccccc3)C2C1=O` (stereo not drawn), the inhibition is 46.1% (active).

As to `NS(=O)(=O)c1ccc(N=Nc2c(O)[nH]c3ccc(Br)cc23)cc1`, the inhibition was 18.8%.

Consider `CCOc1ccc(-n2c(O)c(/C=N/Nc3nnc(C)c(=O)[nH]3)c3ccccc3c2=O)cc1`, for which the inhibition was 52.6% (active).

Regarding `O=[N+]([O-])c1cc(Cl)cc(/C=N/NC(=S)Nc2cc(S(=O)(=O)N3CCOCC3)ccc2Cl)c1O`, the inhibition was 95.4% (active).

With `CC[C@@H](C)[C@H](NC(=O)CCc1c(C)c2cc3c4c(oc3c(C)c2oc1=O)CCCC4)C(=O)O`, the inhibition was 52.4% (active).

Regarding `Cc1ccc(CNC(=O)C2CCN(S(=O)(=O)c3ccc4nc5c(c(C(=O)O)c4c3)CC(C)CC5)CC2)cc1` (stereo not drawn), the inhibition is 36.4% (active).

For the molecule `O=C(Nc1ccc2c(c1)CCC2)c1cccc(S(=O)(=O)Nc2ccccc2Cl)c1`, the inhibition was 40% (active).

As to `Cc1ccccc1-c1ccc2c(c1)O[C@@H](CN(C)Cc1ccc(C(=O)O)cc1)[C@@H](C)CN([C@H](C)CO)S2(=O)=O`, the inhibition was 58.3% (active).

On to `CCN(CC)C(=O)CSC(Nc1cccc(F)c1)=C(C#N)C#N`, for which the inhibition is 38.4% (active).

On to `COc1ccc(COC(=O)NC(C(=O)O)c2ccccc2)cc1` (stereo not drawn), for which the inhibition is 2.31%.

Consider `COC(=O)c1sc(-c2ccc(C(C)(C)C)cc2)cc1NC(=O)/C=C/C(=O)O`, for which the inhibition was 80% (active).

In the case of `Cc1ccc(C(=O)O)cc1-c1ccc(/C=C2\SC(=O)N(CC(=O)Nc3ccc4c(c3)OCO4)C2=O)o1`, the inhibition was 85.1% (active).

For `O=C(O)c1ccc(NC(=O)c2cn(-c3ccccc3)nc2-c2ccc(Cl)cc2)cc1`, the inhibition is 62.6% (active).

With `CN(C)S(=O)(=O)c1cccc(-c2nn(-c3ccccc3)cc2/C=C2\SC(=S)N(CC(=O)O)C2=O)c1`, the inhibition was 88.1% (active).

Turning to `Cc1ccc(N=C2NC(=O)/C(=C/C=C/c3ccco3)S2)cc1C`, the inhibition is 48.9% (active).

`O=C(O)c1ccc(NN=CC2=C(N3CCOCC3)/C(=C/c3ccccc3)CC2)cc1`: the inhibition is 70.3% (active).

For the molecule `C=CCSc1nsc(NC(=O)Nc2cccc(C(C)=O)c2)n1`, the inhibition is 34.4%.

On to `CCOc1cc(/C=C(\C#N)c2nc(-c3cccs3)c(NC(C)=O)s2)ccc1O`, for which the inhibition is 40.4% (active).

On to `COc1cccc2sc(NNC(=O)c3nc4ccccc4s3)nc12`, for which the inhibition is 85% (active).

Turning to `Cc1cc(C)c2nc(-c3cccnc3)cc(C(=O)Nc3ccc(S(=O)(=O)Nc4onc(C)c4C)cc3)c2c1`, the inhibition is 83.2% (active).

Consider `O=C(NNc1c2ccccc2nc2ccccc12)c1cc2ccccc2cc1O`, for which the inhibition was 45.6% (active).

As to `Cc1ccc(C(=O)Oc2coc(CSc3nnc(NC(=O)c4cccs4)s3)cc2=O)cc1C`, the inhibition is 60.6% (active).

As to `O=C(NNC(=S)NC(=O)c1cn(-c2ccccc2)nc1-c1ccccc1)c1ccncc1`, the inhibition was 54.8% (active).

With `Cc1ccc(-c2csc(C(C#N)=C(O)CN3CCN(C(=O)c4ccco4)CC3)n2)cc1`, the inhibition was 60.2% (active).

Consider `NC(c1csc(NC(=O)Nc2cccc(C(F)(F)F)c2)n1)C1CCCCC1` (stereo not drawn), for which the inhibition was 24.4%.

Turning to `CC1(C(=O)NS(=O)(=O)Cc2cccc(Cl)c2)CCN1C(=O)Cc1ccc(Cl)cc1Cl` (stereo not drawn), the inhibition was 78.9% (active).

Take `COc1ccccc1C1C(C#N)=C(N)Oc2c1c(-c1ccccc1)nn2-c1ccccc1` (stereo not drawn): the inhibition was 30%.

On to `Cc1ccc(NC(=O)CSc2sc3c(O)cc(=O)[nH]c3c2C#N)cc1C`, for which the inhibition is 27.9%.

With `C=CCn1c(=S)[nH]c2scc(-c3ccco3)c2c1=O`, the inhibition was 27.3%.

Take `Cc1ccc(Nc2nc(CSc3nnnn3-c3ccccc3)cc(=O)[nH]2)cc1`: the inhibition is 50.7% (active).

With `COc1ccc(-c2nc3ccc(Br)cn3c2Cc2ccc(C)cc2)cc1OC`, the inhibition is 9.11%.

As for `O=C(N[C@@H](Cc1c[nH]c2ccccc12)C(=O)O)OCC1c2ccccc2-c2ccccc21`, the inhibition is 63.4% (active).

In the case of `Cc1ccc(CSc2nc(-c3ccccc3)c(C#N)c(=O)[nH]2)cc1`, the inhibition was 66.6% (active).

In the case of `Cc1nnc(SC(C(=O)Nc2cc(Cl)cc(Cl)c2)c2ccccc2)[nH]c1=O` (stereo not drawn), the inhibition is 64.1% (active).

As for `CCOC(=O)c1csc(NC(=O)Nc2cccc(OC)c2)n1`, the inhibition was 29.9%.

Take `CC(=N\NC(=O)c1cc(Br)ccc1O)/C(=N/O)C(=O)Nc1ccccc1`: the inhibition is 12.1%.

With `CC(C)(C)C1C/C(=C/c2ccco2)C(=O)/C(=C/c2ccco2)C1` (stereo not drawn), the inhibition was 44.2% (active).

With `C=C1c2c(Cl)ccc(O)c2C(O)=C2C(=O)[C@]3(O)C(O)=C(C(N)=O)C(=O)[C@@H](N(C)C)[C@@H]3[C@@H](O)C12` (stereo partly drawn), the inhibition is 70.9% (active).

As for `Cc1cc(N2C(=O)C(O)=C(C(=O)c3ccc(C)o3)C2c2ccc(OCc3ccccc3)cc2)no1` (stereo not drawn), the inhibition was 64.8% (active).
